PvdQ acylase = blocks Pseudomonas aeruginosa PvdQ acylase activity. purified PvdQ acylase, fluorescence plate reader. inhibition, % at 10 µM. actives 0.063% (n = 340,000). AID 488965; in the data active = inhibition above about 30%, passing the limit was not always enough; inconclusive = no clear call, values can overlap the other calls;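 also: 0% = vehicle neutral wells and 100% = reference inhibitor wells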
Statin myotox sup = suppression of simvastatin myotoxicity. rescue of ATP level, % at 7.49 µM. actives 0.78% (n = 330,000). C2C12 myotubes + simvastatin, ATP luminescence, 48 h; scaled: DMSO 0, geranylgeraniol control 100;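 active = mean ATP rescue above about 67%, or every replicate alone reaching that limit, limit read from the data, passing the limit was not always enough; inconclusive = no clear call, values can overlap the other calls; inactive = mean under the limit and some replicate under it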;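 also: myotubes were challenged with 10 µM simvastatin during compound exposure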
DENV2 CPE rescue = inhibitors of DENV2 cytopathic effect | DENV2-infected cells, cytopathic effect rescue, plate reader | CPE inhibition, % at 9.99 µM | actives 1.7% (n = 350,000) | AID 651640; in the data active = CPE inhibition above about 20%, passing the limit was not always enough; inconclusive = no clear call, values can overlap the other calls; tested in BHK-21 cells;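 also: 0% = median of neutral control wells and 100% = median of positive control wells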
PGC1a acetyl inh = PGC1a acetylation modulation, inhibitor mode; actives 0.17% (n = 350,000); U2OS PGC1a acetylation, AlphaScreen anti-acetyl-lysine; with virally co-expressed GCN5 acetyltransferase; inhibition, % at 15.6 µM; AID 651687;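 active = every replicate shows inhibition of at least 40%; inconclusive = mean inhibition at least 40% but some replicate below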;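 also: 0% = neutral control wells and 100% = positive control wells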
miR122 inh = blocks miR-122 activity in Huh7 sensor cells. Huh7 miR-122 Renilla luciferase sensor, 48 h; neutral wells = 0, positive control = 100. activation (reporter increase), % at 12.5 µM. actives 0.3% (n = 340,000);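 active = mean replicate activation score at least 90 and every replicate individually at or above 90; inconclusive = only one of the two criteria met; inactive = neither criterion met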;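 also: higher luciferase means less miR-122 activity so hits act as miR-122 inhibitors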
Numbers without * were called inactive; ? = inconclusive; · = no result given; [ ] = another dose, or the depositor's remark. Compounds with a hit are over-represented: about 2.2% of the library has one in this group of screens.

SMILES | PvdQ acylase | Statin myotox sup | DENV2 CPE rescue | PGC1a acetyl inh | miR122 inh
Cc1ccc(C(=O)NNC(=O)C2CCN(Cc3ccc(Cl)c(Cl)c3)CC2)cc1 | -2.4 | 134.8* | · | 2.1 | -2.1
C[C@H](CO)N1C[C@H](C)[C@@H](CN(C)C(=O)CCCN(C)C)OCCCC[C@H](C)Oc2ccc(NC(=O)Nc3ccc(C(F)(F)F)cc3)cc2C1=O | · | 89.8* | 1.7 | 10.6 | -4.3[16.7 µM]
C/C=C/c1ccc([C@H]2[C@@H](CO)N[C@@H]2CNC(=O)C2CCC2)cc1 | · | · | 34.1* | · | ·
C[C@@H]1CCCCO[C@H](CN(C)S(C)(=O)=O)[C@@H](C)CN([C@H](C)CO)C(=O)c2cc(NC(=O)CCC(F)(F)F)ccc2O1 | · | 0.4 | 115.9* | 15.9 | 13.4[16.7 µM]
O=C(Nc1cc(F)ccc1F)N1CCCCN2[C@@H](CO)[C@@H](c3ccc(-c4cncnc4)cc3)[C@@H]2C1 | · | · | 4.6 | -1.3 | -2.4[16.7 µM]
O=S(=O)(c1cc(C(F)(F)F)ccc1Cl)N1CCN(Cc2ccc(OCCO)cc2)CC1 | · | · | 5.9 | · | ·
C[C@@H]1CN([C@H](C)CO)C(=O)c2cc(NC(=O)Nc3cccc4ccccc34)ccc2O[C@@H](C)CCCCO[C@@H]1CN(C)C(=O)NC1CCCCC1 | · | 74.2* | 15.5 | 37.9 | -4.0[16.7 µM]
COc1ccc(NC(=O)COc2ccc(Br)cc2)c(OC)c1 | -1.3 | 10.8 | -5.5 | · | -3.9
O=C(Cc1ccccc1)N1CC(=O)N2[C@H](C1)[C@H](c1ccc(C#CCc3ccccc3)cc1)[C@@H]2CO | · | · | -13.3 | -4.5 | ·
C[C@@H]1CN([C@@H](C)CO)C(=O)Cc2cc(NC(=O)Cn3cnnn3)ccc2O[C@H]1CN(C)Cc1ccc2c(c1)OCO2 | · | 13.9 | -6.9 | -0.1 | -5.9[16.7 µM]
Cc1cc(N2CCOCC2)n2nc(C)c(-c3ccc(Cl)cc3)c2n1 | -15.8 | -8.2 | -1.3 | 1.0 | ·
CCOC(=O)C(C)On1c(-c2ccccc2)nc2ccc([N+](=O)[O-])cc21 (stereo not given) | -4.1 | · | · | -1.5 | 1.3
CCC1(c2ccccc2)NC(=O)N(CC(=O)Nc2ccccc2C(=O)N2CCCCC2)C1=O (stereo not given) | -7.5 | -8.7 | 34.8* | · | -1.9
C[C@@H]1CN([C@@H](C)CO)S(=O)(=O)c2ccc(C#Cc3ccccc3)cc2O[C@H]1CN(C)S(C)(=O)=O | · | -6.0 | 26.5* | 6.9 | 26.2[16.7 µM]
O=C(Nc1ccc(CN2CCOCC2)cc1)c1ccc(Cl)cc1 | -1.1 | 1.2 | 14.7 | · | ·
CC(C)NC(=O)N1CCCCN2[C@@H](CO)[C@@H](c3ccc(C#CC4CC4)cc3)[C@@H]2C1 | · | -29.0 | 39.9* | 9.3 | 15.4[16.7 µM]
Cc1cccc(Nc2nnc(-c3ccc(C(=O)N4C[C@H]5C[C@H](C4)c4cccc(=O)n4C5)cc3)c3ccccc23)c1 | 2.6 | 113.5* | · | -67.1 | -2.7
CO[C@@H]1CN(C)C(=O)c2ccc(NC(=O)c3ccc(F)cc3)cc2OC[C@H](C)N(C(C)=O)C[C@@H]1C | · | 8.6 | 11.2 | 4.2 | ·
Fc1cccc(CSc2ccc(-c3ccc4c(c3)OCO4)nn2)c1 | -16.5 | 16.4 | -14.7 | 3.7 | 6.3
CCNC(=O)C[C@H]1CC[C@H]2[C@H](COc3ccc(NC(=O)c4ccc(F)c(F)c4)cc3C(=O)N2C)O1 | · | -46.0 | 88.2* | 0.4 | 15.0[16.7 µM]
Cc1ccccc1-c1ccc2c(c1)O[C@H](CN(C)C(=O)Nc1ccc(C(F)(F)F)cc1)[C@H](C)CN([C@@H](C)CO)S2(=O)=O | · | -374.7 | ? | 0.0 | -14.4[16.7 µM]
Cc1ccc(S(=O)(=O)N(C)C[C@H]2Oc3ccc(NC(=O)Nc4ccc(C(F)(F)F)cc4)cc3CC(=O)N([C@H](C)CO)C[C@H]2C)cc1 | · | -52.9 | 1.9 | 3.3 | -5.7[16.7 µM]
COc1ccc(S(=O)(=O)N(C)C[C@@H]2Oc3cc(C4=CCCC4)ccc3S(=O)(=O)N([C@H](C)CO)C[C@@H]2C)cc1 | · | -31.9 | -4.4 | -0.2 | 2.6[16.7 µM]
CN(C)C(=O)C[C@H]1CC[C@H]2[C@@H](COC[C@H](O)CN2CC2CCCC2)O1 | · | -2.1 | 48.0* | -0.5 | 0.4[16.7 µM]
COc1ccc(OCC(=O)Nc2nc3ccccc3[nH]2)cc1 | -5.3 | 74.4* | · | 4.2 | -5.4
SMILES | PvdQ acylase | Statin myotox sup | DENV2 CPE rescue | PGC1a acetyl inh | miR122 inh
C[C@@H]1CN([C@@H](C)CO)C(=O)Cc2cc(NC(=O)Nc3ccc4c(c3)OCO4)ccc2O[C@H]1CN(C)C(=O)Nc1ccc(F)cc1 | · | 10.9 | 45.3* | -1.8 | 2.8[16.7 µM]
Oc1ccc(-c2nc3ccccn3c2NCc2ccco2)cc1 | -1.7 | 80.9* | · | 1.1 | -1.0
C/C=C(/C)C(=O)O[C@@H]1c2c(ccc3ccc(=O)oc23)OC(C)(C)[C@@H]1OC(=O)/C(C)=C\C | -10.0 | -38.6 | 25.9* | · | -4.6
C[C@@H]1CCCCO[C@H](CN(C)C)[C@@H](C)CN([C@H](C)CO)C(=O)c2cc(NC(=O)NC3CCCCC3)ccc2O1 | · | 7.9 | 8.7 | 7.7 | 14.0[16.7 µM]
OC(CN1CCOCC1)Cn1cnc2ccccc21 (stereo not given) | -12.8 | -2.6 | 2.3 | -1.6 | 0.3
O=C(O)C[C@@H]1CC[C@@H]2[C@H](COC[C@@H](O)CN2S(=O)(=O)c2ccc(F)cc2)O1 | · | -1.9 | 4.6 | -9.8 | 0.5[16.7 µM]
